According to PubChem BioAssay (NCI):
The panel holds about 83,000 compounds, 20% with a hit somewhere; the sample as a whole holds those more often.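 Testing used 96-well plates and a 48-hour single-concentration exposure. Example: -40 means 40% of the starting cells died.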 A number with no mark means an inactive call. Active and inactive are the calls of the source. Rule for the calls: active = growth percent below 10; inactive = the rest.

Legend:
Test in all cases: NCI-60 one-dose screen, 48 h (100 = growth as untreated, 0 = no growth, -100 = all killed)
Conditions in all cases: 10 µM unless noted
HCT-15 colon = system: HCT-15 colon
HT29 colon = system: HT29 colon
SNB-75 CNS = system: SNB-75 CNS
SNB-19 CNS = system: SNB-19 CNS
U251 CNS = system: U251 CNS
PC-3 prostate = system: PC-3 prostate
SK-MEL-5 melanoma = system: SK-MEL-5 melanoma
UACC-62 melanoma = system: UACC-62 melanoma
LOX IMVI melanoma = system: LOX IMVI melanoma
SK-MEL-28 melanoma = system: SK-MEL-28 melanoma
SK-MEL-2 melanoma = system: SK-MEL-2 melanoma
SN12C renal = system: SN12C renal
UO-31 renal = system: UO-31 renal
TK-10 renal = system: TK-10 renal
ACHN renal = system: ACHN renal
CAKI-1 renal = system: CAKI-1 renal
A498 renal = system: A498 renal
CCRF-CEM leukemia = system: CCRF-CEM leukemia
MOLT-4 leukemia = system: MOLT-4 leukemia
EKVX NSCLC = system: EKVX NSCLC

Row | Compound | growth (HCT-15 colon) | growth (HT29 colon) | growth (SNB-75 CNS) | growth (SNB-19 CNS) | growth (U251 CNS) | growth (PC-3 prostate) | growth (SK-MEL-5 melanoma) | growth (UACC-62 melanoma) | growth (LOX IMVI melanoma) | growth (SK-MEL-28 melanoma) | growth (SK-MEL-2 melanoma) | growth (SN12C renal) [%] | growth (UO-31 renal) [%] | growth (TK-10 renal) | growth (ACHN renal) [%] | growth (CAKI-1 renal) | growth (A498 renal) | growth (CCRF-CEM leukemia) | growth (MOLT-4 leukemia) | growth (EKVX NSCLC)
1 | C#CCOc1ccc(C2=NN(CC3CC3)C3N=C(Cl)c4ncn(CC5CC5)c4N23)cc1OCC#C (stereo unspecified) | 69.5% | 84.3% | 84.6% | 98.7% | 70.5% | 63.7% | 60.9% | 59.7% | 68.4% | 93.6% | 82.7% | 82.2 | 46.9 | 76% | 62 | 43.7% | 50.9% | 64.3% | 61% | 
2 | Clc1ccc2nc(-c3ccc(-c4ccc(/C=N/NC5=NCCN5)cc4)s3)cn2c1 | -27.3% (active) | 38.8% | 83.9% | 97.1% | 97.5% | 89.4% | 93% | 102% | 97.9% | 99.5% | 110% | 88.6 |  | 123% | 103 | 106% | 76.6% |  | 79.7% | 90.8%
3 | COc1ncc(-c2ccc3nc(N)n(-c4ccccc4C(F)(F)F)c(=O)c3c2)cc1S(=O)(=O)Nc1ccc(F)cc1F | 29.4% | 10.8% | 28.2% | 76.1% | 28.2% | 39% | -48.9% (active) | 68.8% | -52.2% (active) | 53.9% | 29.2% | 56 |  | 54.5% | 69.3 | 17.3% | -22.2% (active) | 24.5% | 74.5% | 20.9%
4 | CCOc1ccc(S(=O)(=O)Nc2ccc3c(c2)N(S(=O)(=O)CC)CCC3)cc1 | 89.9% | 72.7% | 64.8% | 80.4% | 61.8% | 73.1% | 74.9% | 64.8% | 83.4% | 103% | 111% | 85.1 |  | 80.9% | 45 | 55.1% | 69.3% | 81.1% | 71% | 96.1%
5 | O=S(=O)(NCCCNc1nccc(-c2c(-c3cccc(F)c3)nc3occn23)n1)c1cccc2ccccc12 | 29.2% | 5.59% (active) | 62.5% | 64.7% | 49.8% | 18.1% | 27% | 31.5% | 35.3% | 64.9% | 47.3% | 43.3 |  | 55.6% | 29.5 | 20.5% | 28.9% | 25.9% | 5.16% (active) | 47.3%
6 | O=C1CC(c2ccc3c(c2)OCO3)Nc2ccccc21 (stereo unspecified) | 22% | 4.29% (active) | 7.16% (active) | 33.2% | 15% | 16.8% | 18.9% | 20.1% | 37.4% | 47.5% | 40.1% | 34.4 |  | 40.1% | 46.9 | 33.9% | -11.2% (active) | 10.8% |  | 48.1%
7 | CCOC(=O)C(C(C)=O)c1nc2sc3cc(Cl)c(Cl)cc3n2c(=O)c1C#N (stereo unspecified) | 109% | 107% | 73% | 93% | 111% | 83.9% | 74.3% | 85.8% | 98.1% | 125% | 108% | 98.8 |  | 145% | 101 | 96.2% | 142% | 96.7% | 89.6% | 86%
8 | CSc1nc(=S)c2nc(SC)n(-c3ccccc3)c2[nH]1 | 106% | 92.3% | 94.8% | 100% | 93.5% | 82.3% | 98.5% | 90.3% | 90.9% | 108% | 83.1% | 96.7 |  | 96.9% | 102 | 90.9% | 86.6% | 82.5% | 107% | 105%
9 | CCCOc1ccc(-c2nc(-c3ccc(N)cc3)cs2)cc1 | 89.9% | 96.7% | 98% | 96.6% | 107% | 94.6% | 100% | 97% | 110% | 132% | 107% | 95.2 |  | 125% | 97.1 | 79.3% | 215% | 85.6% | 116% | 95.6%
10 | CC1(C)CC(=O)c2c(ccc(C(=O)C[C@@H](N)CO)c2N)O1 | 4.96% (active) | -7.99% (active) | 63.5% | 14% | 7.09% (active) | 24.7% | 29.4% | -9.38% (active) | -59% (active) | 17% | 9.07% (active) | 14.8 |  | 61.4% | 36.3 | 4.82% (active) | -70.4% (active) | 13% | 21% | 80.7%
11 | COc1ncc(-c2ccc3nccc(C#CCCCCC(=O)NO)c3c2)cc1NS(=O)(=O)c1ccc(F)cc1F | 24.9% | 7.04% (active) | -15.3% (active) | 4.98% (active) | -14% (active) | 7.68% (active) | -97.3% (active) | -37.3% (active) | -69.4% (active) | -27.9% (active) | -60.7% (active) | 15 |  | -25.1% (active) | 10.7 | 6.12% (active) | -76.1% (active) | -8.34% (active) | -18% (active) | 4.18% (active)
12 | CC(=O)Nc1ccc(C=Nc2ccc3ccccc3c2)cc1 | 105% | 105% | 77.7% | 92.9% | 113% | 96.5% | 99.6% | 97.2% | 114% | 108% | 121% | 99 |  | 106% | 118 | 47.4% | 108% | 93% | 100% | 116%
13 | Cc1nc(Cl)cc(N(c2cc(Cl)nc(C)n2)c2ncc(C(=O)Nc3c(C)cccc3Cl)s2)n1 | 59.4% | 20.4% | -30.3% (active) | 72.9% | 54.6% | 32.4% | 46.2% | 53.3% | 14.2% | 78% | 87.4% | 37.5 |  | 36.7% | 14.1 | 4% (active) | 35.6% | 53.7% | 40.6% | 84.7%
14 | C#C[C@]1(O)CC[C@H]2[C@@H]3CC=C4c5nc(Nc6ncccn6)sc5CC[C@]4(C)[C@H]3CC[C@@]21C | 33.1% | 55.4% | -7.12% (active) | 64.8% | 21.9% | 32.1% | 68.1% | 1.81% (active) | 26.9% | -41.4% (active) | 18% | 82.8 | 83.4 | 77.3% | 60.7 | 58.6% | 34.4% | 48.6% |  | 
15 | O=C(NNc1ccc(-c2ccccc2)nn1)c1ccc(F)cc1 | 89% | 96.1% | 79.9% | 86.5% | 95.2% | 105% | 95.3% | 95.3% | 98.9% | 110% | 108% | 95.1 |  | 82.9% | 90.9 | 61.8% |  | 108% | 96.2% | 78.4%
